Hits are enriched below; roughly 0.9% of the tested compounds scored in any of these assays.
TR-FRET SRC-2 ct: TR-FRET artefact, counter-screen to PPARgamma/SRC-2 agonist assay. hits give high values. TR-FRET ratio at 8 µM. 200,000 compounds, 0.4% hits
SRC1 TRFRET art: counter-screen for PPARgamma SRC-1 recruitment agonists: TR-FRET artefact; 99,000 compounds, 0.34% hits; TR-FRET detection artefact counter-screen, emission ratio; hits give high values; TR-FRET ratio at 8 µM; in the data active = TR-FRET ratio above about 2300
SRC3 TRFRET art: counter-screen for PPARgamma SRC-3 recruitment agonists: TR-FRET artefact. PPARgamma/SRC-3 format; hits give high values. TR-FRET ratio at 8 µM. 99,000 compounds, 0.39% hits
PPARg SRC-1 ag: PPARgamma-driven SRC-1 recruitment agonism | P37231 | PPARgamma-SRC-1 coactivator recruitment biochemical assay | activation, % at 8 µM | 200,000 compounds, 0.41% hits | AID 631; in the data active = activation above about 19%;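 also: 0% = DMSO and 100% = reference agonist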
Target sequence (P37231 whole entry, looked up): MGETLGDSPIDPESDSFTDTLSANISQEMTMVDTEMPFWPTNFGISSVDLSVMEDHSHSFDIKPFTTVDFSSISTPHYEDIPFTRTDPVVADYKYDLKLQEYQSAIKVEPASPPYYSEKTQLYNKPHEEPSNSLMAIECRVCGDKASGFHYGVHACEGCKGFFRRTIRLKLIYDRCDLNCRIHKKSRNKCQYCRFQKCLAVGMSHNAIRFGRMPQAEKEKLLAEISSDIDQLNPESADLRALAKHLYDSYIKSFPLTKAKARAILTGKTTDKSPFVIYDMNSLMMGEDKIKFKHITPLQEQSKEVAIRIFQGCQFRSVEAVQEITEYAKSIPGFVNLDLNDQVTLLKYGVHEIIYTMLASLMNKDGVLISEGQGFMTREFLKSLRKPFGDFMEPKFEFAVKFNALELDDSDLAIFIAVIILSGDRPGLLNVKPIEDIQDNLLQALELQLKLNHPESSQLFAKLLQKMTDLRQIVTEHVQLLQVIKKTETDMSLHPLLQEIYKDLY
PPARg SRC2 recr: PPARgamma-driven SRC-2 recruitment agonism. P37231. PPARgamma LBD-SRC-2 recruitment, biochemical. activation, % at 8 µM. 200,000 compounds, 0.34% hits. AID 1032; in the data active = activation above about 22%;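 also: 0% = vehicle and 100% = reference agonist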
PPARg SRC3 recr: PPARgamma-driven SRC-3 recruitment agonism; P37231; biochemical PPARgamma/SRC-3 coactivator recruitment assay; activation, % at 8 µM; 200,000 compounds, 0.26% hits; in the data active = activation above about 23%;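 also: 0% = DMSO and 100% = reference agonist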
Numbers without * were called inactive. Rule as the data show it, unless noted: active = TR-FRET ratio above about 2000; inactive = the rest.

For CCOC(=O)c1c(NC(=O)C(C)Sc2cccc[n+]2[O-])sc2c1CCN(Cc1ccccc1)C2 (stereo not given) the results were TR-FRET SRC-2 ct 1644, SRC1 TRFRET art 1633, SRC3 TRFRET art 1688, PPARg SRC-1 ag 5, PPARg SRC2 recr 8 and PPARg SRC3 recr 3.
`CN1/C(=C\C(=S)NC(=O)c2ccccc2Cl)C(C)(C)c2ccccc21` gave TR-FRET SRC-2 ct 1473, SRC1 TRFRET art 1647, SRC3 TRFRET art 1615, PPARg SRC-1 ag -4, PPARg SRC2 recr -2 and PPARg SRC3 recr 0.
`Cc1ccc(-c2nc3ccccc3c(=O)n2CCCN2CCOCC2)cc1` gave TR-FRET SRC-2 ct 1786, PPARg SRC-1 ag 13, PPARg SRC2 recr 8 and PPARg SRC3 recr 9.
For COC(=O)c1sc(N2C(=O)c3oc4ccccc4c(=O)c3C2c2cccs2)nc1C (stereo not given) the results were TR-FRET SRC-2 ct 1363, PPARg SRC-1 ag -6, PPARg SRC2 recr -2 and PPARg SRC3 recr -2.
For Cc1[nH]c2ccccc2c1C(=O)C(=O)NCCOc1ccccc1 the results were TR-FRET SRC-2 ct 1907, SRC1 TRFRET art 2149, SRC3 TRFRET art 1657, PPARg SRC-1 ag 3, PPARg SRC2 recr 24* and PPARg SRC3 recr 2.
`CC(=O)Nc1ccc(C(=O)Nc2nc(-c3cccnc3)cs2)cc1` gave TR-FRET SRC-2 ct 1466, SRC1 TRFRET art 1713, SRC3 TRFRET art 1482, PPARg SRC-1 ag 11, PPARg SRC2 recr -5 and PPARg SRC3 recr 1.
For N#Cc1c(N)nc(SCC(=O)NC2CCCCC2)c(C#N)c1-c1ccc(Cl)cc1 the results were TR-FRET SRC-2 ct 1518, PPARg SRC-1 ag 43*, PPARg SRC2 recr 4 and PPARg SRC3 recr 2.
Screening CCOc1ccccc1-c1nc(-c2ccc(NC(=O)Cc3ccccc3OC)cc2)no1 returned TR-FRET SRC-2 ct 2140*, PPARg SRC-1 ag 1, PPARg SRC2 recr 2 and PPARg SRC3 recr 3.
For CN1/C(=C\C(=O)Nc2ccc(Cl)cc2)C(C)(C)c2ccccc21 the results were TR-FRET SRC-2 ct 1427, SRC1 TRFRET art 1653, SRC3 TRFRET art 1551, PPARg SRC-1 ag 0, PPARg SRC2 recr 4 and PPARg SRC3 recr -5.
For C#CCn1c(=NC(=O)c2ccc(Cl)s2)sc2cccc(OC)c21 the results were TR-FRET SRC-2 ct 1639, PPARg SRC-1 ag 10, PPARg SRC2 recr 6 and PPARg SRC3 recr 30*.
Screening O=C(O)CCc1nn2c3ccccc3n(Cc3ccccc3F)c2nc1=O returned TR-FRET SRC-2 ct 1494, SRC1 TRFRET art 1717, SRC3 TRFRET art 1324, PPARg SRC-1 ag 3, PPARg SRC2 recr -3 and PPARg SRC3 recr 2.
For O=C(CSc1c2c(nc3ccc(Cl)cc13)CCCC2)NCCCN1CCOCC1 the results were TR-FRET SRC-2 ct 1820, SRC1 TRFRET art 2131, SRC3 TRFRET art 2256*, PPARg SRC-1 ag 19, PPARg SRC2 recr 20 and PPARg SRC3 recr 14.
`COc1cc(-c2nc3ccccn3c2/N=C/c2cc(OC)c(OC)c(OC)c2)ccc1O` gave TR-FRET SRC-2 ct 1665, PPARg SRC-1 ag 23*, PPARg SRC2 recr 26* and PPARg SRC3 recr 19.
CN1CCS/C1=C\C=C1/SC(=S)N(CC(=O)O)C1=O was read as TR-FRET SRC-2 ct 1733, SRC1 TRFRET art 2228, SRC3 TRFRET art 1783, PPARg SRC-1 ag 24*, PPARg SRC2 recr 6 and PPARg SRC3 recr 9.
`c1ccc(CSc2ncnc3c2oc2ccccc23)cc1` gave TR-FRET SRC-2 ct 2898*, PPARg SRC-1 ag 59*, PPARg SRC2 recr 62* and PPARg SRC3 recr 84*.
For Oc1ccc(N=Cc2cc(Br)c(N3CCOCC3)o2)cc1 the results were TR-FRET SRC-2 ct 1652, SRC1 TRFRET art 1576, SRC3 TRFRET art 1705, PPARg SRC-1 ag -6, PPARg SRC2 recr 0 and PPARg SRC3 recr 6.
`Cc1cc(OCC(=O)Nc2ccc3oc(-c4ccncc4)nc3c2)ccc1Cl` gave TR-FRET SRC-2 ct 1643, PPARg SRC-1 ag 42*, PPARg SRC2 recr 9 and PPARg SRC3 recr 1.
Screening Oc1c(Br)cc(Br)cc1C=NCc1ccccc1 returned TR-FRET SRC-2 ct 1715, SRC1 TRFRET art 2047, SRC3 TRFRET art 1719, PPARg SRC-1 ag 14, PPARg SRC2 recr 12 and PPARg SRC3 recr 7.
`COC(=O)CSc1nnc2n1C(C)(C)Cc1ccccc1-2` gave TR-FRET SRC-2 ct 1643, PPARg SRC-1 ag 11, PPARg SRC2 recr 3 and PPARg SRC3 recr -10.
Screening COC(=O)c1cc2ccccn2c2c(C(=O)OC)c(C(=O)OC)cc1-2 returned TR-FRET SRC-2 ct 1669, PPARg SRC-1 ag 9, PPARg SRC2 recr 6 and PPARg SRC3 recr 3.
Screening O=C1c2ccccc2C(=O)N1Cc1ccc2c(c1)OCO2 returned TR-FRET SRC-2 ct 1414, PPARg SRC-1 ag -6, PPARg SRC2 recr -6 and PPARg SRC3 recr -7.
CCN(CC)CCCNC(=O)c1ccc2c(SCC(=O)O)c3c(nc2c1)CCC3 was read as TR-FRET SRC-2 ct 1661, SRC1 TRFRET art 1924, SRC3 TRFRET art 1780, PPARg SRC-1 ag 9, PPARg SRC2 recr 23* and PPARg SRC3 recr 5.
O=C(N/N=C/c1ccc(O)cc1)c1csc2ccccc12 was read as TR-FRET SRC-2 ct 1408, PPARg SRC-1 ag 46*, PPARg SRC2 recr 1 and PPARg SRC3 recr -1.
`Cc1[nH]c2ccccc2c1SCC(=O)N1CCC(C)CC1` gave TR-FRET SRC-2 ct 1696, SRC1 TRFRET art 1569, SRC3 TRFRET art 1659, PPARg SRC-1 ag 4, PPARg SRC2 recr -2 and PPARg SRC3 recr 4.
`O=C1C(=O)c2ccc(-c3ccccc3)cc2-c2ccccc21` gave TR-FRET SRC-2 ct 1525, PPARg SRC-1 ag 1, PPARg SRC2 recr -3 and PPARg SRC3 recr -3.
CS(=O)(=O)N1CCN(c2nc(-c3ccccc3)cs2)CC1 was read as TR-FRET SRC-2 ct 1400, PPARg SRC-1 ag 4, PPARg SRC2 recr -1 and PPARg SRC3 recr 5.
For CN(C)CCNCCCOc1ccccc1-c1ccccc1 the results were TR-FRET SRC-2 ct 1457, SRC1 TRFRET art 1697, SRC3 TRFRET art 1433, PPARg SRC-1 ag -5, PPARg SRC2 recr -4 and PPARg SRC3 recr 1.
CSc1ccc(C(=O)C2CCCN(C(=O)c3cc4cc(F)ccc4[nH]3)C2)cc1 (stereo not given) was read as TR-FRET SRC-2 ct 2021*, SRC1 TRFRET art 2545*, SRC3 TRFRET art 2454*, PPARg SRC-1 ag 9, PPARg SRC2 recr 9 and PPARg SRC3 recr 2.
Cc1cc(C)cc(-n2c3nc4ccccc4nc3c3c(=O)n(Cc4ccco4)cnc32)c1 was read as TR-FRET SRC-2 ct 1412, PPARg SRC-1 ag 1, PPARg SRC2 recr 7 and PPARg SRC3 recr 8.

Screens: PubChem BioAssay, The Scripps Research Institute Molecular Screening Center
